The whole screen tested about 2,500 compounds, of which about 1,100 (44%) were called active.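 How the source made its calls: active means inhibition above 50% at 4 µM in the single-point screen; inactive means inhibition of 50% or less.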 So high a share suggests a set chosen from earlier hits. Some of the results follow.
Assay: blockers of TNF-a NF-kB luciferase induction – cell-based, HEK293T NF-kB-Luc, luminescence, selectivity assay for NOD1/NOD2 signaling inhibitor project, primary screen (AID 1852)
Settings: TNF-a induced, 14 h, at 4 µM, hits give high values

SMILES | inhibition
COC(=O)c1ccccc1NC(=O)C1CCCN(S(=O)(=O)c2ccc(F)cc2)C1 (stereo not given) | 21.7% (inactive)
COc1ccc(COC(=O)NC2CCN(S(=O)(=O)c3ccc(OC)cc3)CC2)cc1 | 20.6% (inactive)
Cc1cc(Nc2cccc([N+](=O)[O-])c2)n2c(nc3ccccc32)c1C#N | 78.7% (active)
CC1(C)CC(N2CCN(C(c3ccccc3)c3ccccc3)CC2)=CC(=[N+]2CCCCC2)C1 | 80.1% (active)
O=C(CN(Cc1ccc(Cl)cc1)C(=O)CNS(=O)(=O)c1ccc(F)cc1)NCC1CCCO1 (stereo not given) | 38.4% (inactive)
COc1cccc(C(=O)Nc2ccc3nc(N4CCN(c5ncccn5)CC4)cc(C)c3c2)c1OC | 101% (active)
C/C(=N\NC(=O)c1cc2ccccc2cc1O)c1ccccn1 | -5.1% (inactive)
COc1cccc(C(=O)Oc2c(Br)cc(Br)cc2/C=N/NC(=O)c2cc(C)[nH]n2)c1 | 71.1% (active)
CC1=NOC(=O)/C1=C\c1ccc(-c2cc(Cl)ccc2Cl)o1 | -2.6% (inactive)
COc1ccccc1N1CCN(c2ncc(C(=O)N3CCN(c4cccc(Cl)c4)CC3)c3ccccc23)CC1 | 21.9% (inactive)
CCn1cc([N+](=O)[O-])c(C(=O)N2N=C(c3ccc4ccccc4c3)CC2c2cc(Br)ccc2O)n1 (stereo not given) | -56.7% (inactive)
O=C(Nc1ccncc1)c1c(F)cccc1F | 59.3% (active)
COc1ccc(-c2csc3nc(-c4ccccc4)oc(=O)c23)cc1OC | -3.3% (inactive)
Cc1c(C(=O)Nc2nonc2-c2ccc(F)cc2)oc2ccc(F)cc12 | 77.4% (active)
O=C(c1ccc(Cl)cc1)C1CCCN(Cc2cnn(-c3ccccc3)c2)C1 (stereo not given) | 5.5% (inactive)
COc1ccc(-n2cnc3c(sc4nc(N5CCOCC5)c5c(c43)CCCC5)c2=O)cc1 | 46.4% (inactive)
O=C(NNC(=O)c1cc(-c2ccccc2)nn1-c1ccccc1)c1ccccc1 | 11.9% (inactive)
CC(C)NC(=O)c1ccc(Sc2ccccc2)c([N+](=O)[O-])c1 | 16.7% (inactive)
O=C(NC(=S)N1CCN(c2ccc(F)cc2)CC1)c1cccs1 | 11.7% (inactive)
Oc1c(CN2CCN(c3ccccn3)CC2)cc(Cl)c2cccnc12 | 20.4% (inactive)
Cc1ccc(S(=O)(=O)Nc2ccc(Br)cc2/C=N/n2cnnc2)cc1 | 47.3% (inactive)
Cc1ccccc1Cn1c(C)nc2ccccc21 | 32% (inactive)
CN(CC1CCCO1)S(=O)(=O)c1ccc(C(=O)Nc2nc3cc4c(cc3s2)OCO4)cc1 (stereo not given) | 69.7% (active)

SMILES | inhibition
COc1ccc2[nH]c(=O)c3c(c2c1)OC(C)(C)C=C3 | 74.7% (active)
COc1ccc(-n2cc(-c3ccccc3)c3c(N4CCOCC4)ncnc32)cc1 | 12.7% (inactive)
COc1ccc(C2C(O)C(c3c[nH]c4ccccc34)=NN2C(=O)CCl)cc1 (stereo not given) | 96.7% (active)
C/C(=N\NC(=O)c1nnn(-c2nonc2N)c1CN(C)c1ccccc1)c1ccccc1O | 92.8% (active)
COc1ccccc1[C@@H]1C(c2cccc(C)c2)=NN(c2ccccc2)[C@H]1C(=O)N1CCOC1=O | -11.7% (inactive)
c1csc(Cc2nn3c(-c4ccncc4)nnc3s2)c1 | 42.2% (inactive)
Cc1cc(C(=O)NC2CCCc3c2cnn3-c2ccc(C(C)(C)C)cc2)nn1C (stereo not given) | 68.8% (active)
C[C@@H]1C[C@@H]2O[C@H]2/C=C\C=C\C(=O)Cc2c(Cl)c(O)cc(O)c2C(=O)O1 | 96.5% (active)
CCN(CC)c1ccc(S(=O)(=O)N2CCOCC2)cc1NC(=O)CN1CCc2ccccc2C1 | 21.6% (inactive)
CN(C)S(=O)(=O)c1ccc(-c2csc(N/N=C/c3ccco3)n2)cc1 | 99.8% (active)
O=C1NC(=O)/C(=C\c2ccc(Oc3cnccn3)cc2)S1 | -64.2% (inactive)
COc1cc(CNc2ccc3[nH]c(=O)[nH]c3c2)cc(Br)c1OCc1ccc(F)cc1 | 47.6% (inactive)
COc1cc(/C=C/c2ccc3cccc(OC)c3n2)c(OC(C)=O)c([N+](=O)[O-])c1 | 9.5% (inactive)
Cc1cc(C(=O)CSc2nnc(-c3cccs3)o2)c(C)n1-c1ccccc1 | 53.4% (active)
COc1cccc(C(=O)/C=C/Nc2ccc(S(=O)(=O)Nc3cccc(C(C)=O)c3)cc2)c1 | 46.2% (inactive)
COc1ccc(C(=O)NC(=S)N(C)C2CCCCC2)cc1Br | -14.8% (inactive)
O=C1N(Cc2cccc(Cl)c2)C[C@@H]2C[C@@H](c3cccn3-c3cccnc3)N3CCC[C@@]123 | 4.8% (inactive)
CC(C)(C)C(=O)Cn1ncc(Cl)c(Cl)c1=O | 10.7% (inactive)
N=C1SCC(=O)N1c1ncc(Cc2ccccc2Cl)s1 | 97.5% (active)
Cc1ccc(NC(=O)CSc2ncnc3ccccc23)cc1S(=O)(=O)N1CCOCC1 | 39.8% (inactive)
O=C(Nc1ccc(C(F)(F)F)cc1)C1CCN(S(=O)(=O)c2ccc(N3CCCC3=O)cc2)CC1 | 63.7% (active)
O=C(CCl)N(Cc1ccccc1)c1ccccc1 | 89.7% (active)

From PubChem BioAssay AID1852 (Sanford-Burnham Center for Chemical Genomics, 2009)
